Records with an inconclusive call do not appear. The source made the active and inactive calls. Calls follow the shape of the dose curve; as a rule, active = well fitted cell-killing curve with a large enough effect; inconclusive = small, poorly fitted or top-dose-only effect, or effect the other way; inactive = no such curve, though single readings can be large or run the other way.
Test: Quantitative High-Throughput drug screen in 47 multiple myeloma cell lines against the NCATS MIPE library collection: OCIMY1_PLB cell viability assay (AID 1918979); also: nearly all actives have a fitted effect of over 35% in size
Conditions: OCI-MY1 myeloma viability, CellTiter-Glo ATP, 48 h; series mostly up to 45.8 µM
Method in brief: (§1)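 ATP-based CellTiter-Glo luminescence after 48 h drug exposure (37 °C, 5% CO2) of 500 myeloma cells per well. DMSO-only wells set 100% viability, media-only wells 0%; MIPE 4.0 library added by pin tool.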
Potency is read from the fitted curve at half-maximal effect.

Structure (SMILES)	Potency
NCCc1cnc[nH]1	inactive
CN(C)CCC=C1c2ccccc2C=Cc2ccccc21	inactive
O=c1c(-c2ccc(O)cc2)coc2cc(O)cc(O)c12	inactive
Clc1ccc(C(c2ccccc2Cl)C(Cl)Cl)cc1 (stereo unspecified)	26.4 µM (active)
NCCS(=O)(=O)O	inactive
COc1ccccc1OCCNCC(O)COc1cccc2[nH]c3ccccc3c12 (stereo unspecified)	inactive
O=C(C1CCCCC1)N1CC(=O)N2CCc3ccccc3C2C1 (stereo unspecified)	inactive
CN(C)C(=N)N=C(N)N	inactive
Nc1nnc(-c2cccc(Cl)c2Cl)c(N)n1	inactive
O=C(CCCN1CCC(O)(c2ccc(Cl)cc2)CC1)c1ccc(F)cc1	inactive
Cc1ccccc1N1C(=O)c2cc(S(N)(=O)=O)c(Cl)cc2NC1C (stereo unspecified)	inactive
CC(CCc1ccc(O)cc1)NCCc1ccc(O)c(O)c1 (stereo unspecified)	18.7 µM (active)
CN(Cc1cnc2nc(N)nc(N)c2n1)c1ccc(C(=O)N[C@@H](CCC(=O)O)C(=O)O)cc1	4.18 µM (active)
O=C1N(c2ccccc2)c2ccccc2C1(Cc1ccncc1)Cc1ccncc1	inactive

Test: Quantitative High-Throughput drug screen in 47 multiple myeloma cell lines against the NCATS MIPE library collection: MM1S_ATCC cell viability assay (AID 1918980); also: nearly all actives have a fitted effect of over 45% in size
Conditions: MM1S myeloma viability, CellTiter-Glo ATP luminescence, 48 h; series mostly up to 45.8 µM
Method in brief: as §1

Structure (SMILES)	Potency
CN(C)CCOC(c1ccccc1)c1ccccc1	10.5 µM (active)
COc1cc2nc(N(C)CCCNC(=O)C3CCCO3)nc(N)c2cc1OC (stereo unspecified)	inactive
CC(C)(Oc1ccc(C2CC2(Cl)Cl)cc1)C(=O)O (stereo unspecified)	9.59 µM (active)
NCCS(=O)(=O)O	inactive
CC(C(=O)O)c1cccc(C(=O)c2ccccc2)c1 (stereo unspecified)	2.96 µM (active)
CN1CCN(C2=Nc3cc(Cl)ccc3Nc3ccccc32)CC1	14.8 µM (active)
CS(=O)(=O)Nc1ccc([N+](=O)[O-])cc1Oc1ccccc1	16.6 µM (active)
CN(C)C(=N)N=C(N)N	inactive
Nc1nnc(-c2cccc(Cl)c2Cl)c(N)n1	11.8 µM (active)
O=C(CCCN1CCC(O)(c2ccc(Cl)cc2)CC1)c1ccc(F)cc1	9.35 µM (active)
Cc1ccccc1N1C(=O)c2cc(S(N)(=O)=O)c(Cl)cc2NC1C (stereo unspecified)	inactive
CC(CCc1ccc(O)cc1)NCCc1ccc(O)c(O)c1 (stereo unspecified)	10.5 µM (active)
OCCN(CCO)c1nc(N2CCCCC2)c2nc(N(CCO)CCO)nc(N3CCCCC3)c2n1	20.9 µM (active)
CN1CCN2c3ccccc3Cc3ccccc3C2C1 (stereo unspecified)	13.2 µM (active)
COc1ccc2c(c1)c(CC(=O)O)c(C)n2C(=O)c1ccc(Cl)cc1	18.7 µM (active)
Cc1ccc(-c2cc(C(F)(F)F)nn2-c2ccc(S(N)(=O)=O)cc2)cc1	20.9 µM (active)
CN(Cc1cnc2nc(N)nc(N)c2n1)c1ccc(C(=O)N[C@@H](CCC(=O)O)C(=O)O)cc1	0.0187 µM (active)

Source: PubChem BioAssay (NCATS)
